# Among all 16,000 compounds or so, about 4,000 (25%) were called active. Inconclusive results (about 26%) are left out. The list is a sample of the results. Unmarked numbers belong to inactive results. Calls come from the whole dose curve; as a rule, active = well fitted curve in the direction sought with a large enough effect; inconclusive = small, poorly fitted or top-dose-only effect, or effect the other way; inactive = no such curve, though single readings can be large or run the other way.
# Target: Cytochrome P450 2C9 (Homo sapiens) (UniProt P11712)
# Assay: Cytochrome panel assay with activity outcomes
# Conditions: recombinant CYP, pro-luciferin dealkylation, luminescence, p450-cyp2c9; series mostly up to 57.1 µM
# % is set by controls: 0 for no effect and ±100 for the full control effect.
# Chain of Cytochrome P450 2C9 (Homo sapiens) (P11712 whole entry, looked up): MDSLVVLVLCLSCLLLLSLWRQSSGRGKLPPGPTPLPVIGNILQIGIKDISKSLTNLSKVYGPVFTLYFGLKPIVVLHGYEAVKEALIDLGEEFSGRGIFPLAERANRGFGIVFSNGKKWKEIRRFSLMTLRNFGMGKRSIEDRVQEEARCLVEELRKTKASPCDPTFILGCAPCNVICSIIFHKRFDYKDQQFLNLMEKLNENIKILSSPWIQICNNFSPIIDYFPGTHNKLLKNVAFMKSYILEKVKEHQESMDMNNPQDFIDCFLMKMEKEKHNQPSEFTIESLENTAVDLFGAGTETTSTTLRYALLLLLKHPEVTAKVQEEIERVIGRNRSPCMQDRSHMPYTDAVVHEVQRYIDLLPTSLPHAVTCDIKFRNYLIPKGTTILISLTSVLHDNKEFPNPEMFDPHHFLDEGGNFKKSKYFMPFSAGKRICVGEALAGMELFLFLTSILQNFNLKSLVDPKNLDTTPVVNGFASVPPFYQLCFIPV
Structure (SMILES),AC50,"activity, negative = inhibition"
CCOC(=O)/C(C#N)=C1/C=CN(C)C=N1,inactive,–
FC(F)(F)c1ccccc1-c1cc(NCc2cccs2)ncn1,–,-6.83% [at 2.29 µM]
CC(C)=C1C(=O)C(c2ccccc2)=C2CN3C(=O)N(CCc4ccccc4)C(=O)[C@]3(Cc3ccccc3)[C@H]21,10 µM (active),–
CCNc1ncc2nc(-c3ccc(F)cc3)c(=O)n(-c3ccccc3)c2n1,inactive,–
Cc1c(-c2ccc(F)cc2)nc(N)c(C#N)c1-c1cccs1,1.58 µM (active),–
Cc1ccccc1-c1nc(N2CCNCC2)c2ccccc2n1,–,0.671% [at 2.29 µM]
NC(=O)c1ccccc1-c1nc(-n2ccnc2)c2ccccc2n1,–,8.72% [at 2.29 µM]
COc1ccc(C)cc1NC(=O)CSc1nnc(-c2ccc(OC)c(OC)c2)n1N,inactive,–
CC[C@@H](c1ccccc1)n1c(=O)n2n(c1=O)[C@H]1[C@H](O)[C@H]3O[C@@H]3/C(=N/OCc3ccccc3)[C@@H]1CC2,–,-21.9% [at 11.4 µM]
O=C(c1csnn1)N1CCC2(CC1)CN(c1ccccc1)C2,inactive,–
CCOc1ccc(N2C(=O)CN=C2Nc2ccccc2F)cc1,12.6 µM (active),–
CN1Cc2c(N)cccc2[C@H](c2ccccc2)C1,inactive,–
C[C@H](Nc1ncnc2sc3c(c12)CCC3)C(=O)O,inactive,–
CNc1ncncc1-c1ccccc1C,–,-4.77% [at 2.29 µM]
CCc1cccc(C)c1NC(=O)CSc1nc2ccc(N3C(=O)c4ccccc4C3=O)cc2s1,3.55 µM (active),–
CC(C)CN1CC2(CCN(C(=O)c3cccc(F)c3)CC2)C1,inactive,–
CC(=O)OC[C@@H]1O[C@@H](O/N=C2/C[C@@H](O)[C@@H](O)[C@@H]3[C@@H]4C(=O)N([C@@H](C)c5ccccc5)C(=O)[C@H]4CC[C@H]23)[C@H](OC(C)=O)[C@H](OC(C)=O)[C@@H]1OC(C)=O,–,10.5% [at 11.4 µM]
Cc1cc2ccccn2c1C(=O)c1ccc(Cl)cc1,11.2 µM (active),–
O=S(=O)(c1cccc2cnccc12)N1CCNCC1,inactive,–
COc1ccc2cc(C)c3nnc(SCC(=O)Nc4nc(-c5ccccc5)cs4)n3c2c1,2.82 µM (active),–
CN1CCc2cc(NC(=O)Nc3cccnc3)ccc21,inactive,–
COc1ccc(N2C(=O)NC3CC2(C)Oc2ccccc23)cc1OC (centres undefined),inactive,–
CSc1nc(C)c2c(n1)N(c1ccc(C(F)(F)F)cc1)CC2,inactive,–
c1ccc2c(CSCCc3ccncc3)cccc2c1,0.0631 µM (active),–
Cc1nc2cnc(N(C)C)nc2n(Cc2cccs2)c1=O,inactive,–
COC(=O)c1[nH]c2ccc(Br)cc2c1NC(=O)CN1CCCc2ccccc21,0.891 µM (active),–
N#Cc1c(-n2ccnc2)cccc1-n1ccnc1,0.562 µM (active),–
CSCCC(NC=C1C(=O)OC(C)(C)OC1=O)C(=O)O (centres undefined),inactive,–
COc1ccccc1N1CCN(CCCCN2C(=O)CCC2=O)CC1,3.98 µM (active),–
